Bioassay records from PubChem.
Cruzain noTriton: cruzain (T. cruzi) inhibition without detergent; purified cruzain, Z-FR-AMC fluorescence, no detergent; hit rate 2.3% among 200,000; AID 1476; Potency, µM, for the others: max response, negative = inhibition, most hits filed as inhibitors;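 note: plate controls were enzyme without inhibitor for no effect and buffer without enzyme for full effect; nearly all actives have a fitted effect of over 40% in size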
Target sequence (P25779 123-467 limits assumed): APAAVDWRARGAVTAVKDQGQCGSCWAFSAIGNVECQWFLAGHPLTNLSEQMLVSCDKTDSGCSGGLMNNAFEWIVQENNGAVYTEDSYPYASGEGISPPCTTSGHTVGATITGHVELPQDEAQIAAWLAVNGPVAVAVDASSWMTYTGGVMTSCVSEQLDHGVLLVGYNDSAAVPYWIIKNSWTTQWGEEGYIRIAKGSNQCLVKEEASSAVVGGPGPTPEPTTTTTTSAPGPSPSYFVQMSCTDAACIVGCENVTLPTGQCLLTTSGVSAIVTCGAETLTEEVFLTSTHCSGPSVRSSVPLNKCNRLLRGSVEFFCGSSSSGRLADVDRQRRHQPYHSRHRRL
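Purified cruzain at 1.5 nM, pre-incubated 15 min with compound at room temperature in 100 mM sodium acetate pH 5.5, 5 mM DTT, 0.00005% Triton X-100. Reaction started with 2 uM Z-FR-AMC; AMC fluorescence increase over 60 s gives rate.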
NS1 function inh: inhibitors of influenza NS1 protein function. hit rate 0.4% among 270,000. Potency, µM (highest dose often 46.1 µM), for the others: top-dose activity, positive = more growth; calls by dose curve; note: actives are rising curves; nearly all actives have a fitted effect of over 50% in size
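Recovery from NS1-induced slow growth read by OD600 in budding yeast switched to galactose assay medium (pH 6.0, -URA) at 1:100 dilution. Compound 23 nl per well; the matching strain lacking NS1 serves as control.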
Cruzain Triton: inhibitors of Trypanosoma cruzi cruzain with detergent. P25779. purified cruzain, Z-FR-AMC fluorescence, 0.01% Triton. Potency, µM, inactives show max response, negative = inhibition, usual class: inhibitors. hit rate 0.43% among 200,000;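 note: plate controls were neutral wells for no effect and buffer without enzyme for full effect; nearly all actives have a fitted effect of over 40% in size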
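Z-FR-AMC hydrolysis (2 uM substrate) by cruzain (1.5 nM) monitored kinetically at ex 360/em 450 nm after 15 min room-temperature compound exposure; 0.01% Triton X-100, pH 5.5, 5 mM DTT.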
Papain inh: papain (Carica papaya) inhibition counter-screen. shares compounds with Cruzain Triton. purified papain, Z-FR-AMC fluorescence cleavage. Potency, µM, for the others: max response, negative = inhibition, actives largely listed as inhibitors. hit rate 41% among 410;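 note: 0% = no-compound wells and -100% = no-enzyme wells; nearly all actives have a fitted effect of over 35% in size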
Target sequence (P00784 whole entry, looked up): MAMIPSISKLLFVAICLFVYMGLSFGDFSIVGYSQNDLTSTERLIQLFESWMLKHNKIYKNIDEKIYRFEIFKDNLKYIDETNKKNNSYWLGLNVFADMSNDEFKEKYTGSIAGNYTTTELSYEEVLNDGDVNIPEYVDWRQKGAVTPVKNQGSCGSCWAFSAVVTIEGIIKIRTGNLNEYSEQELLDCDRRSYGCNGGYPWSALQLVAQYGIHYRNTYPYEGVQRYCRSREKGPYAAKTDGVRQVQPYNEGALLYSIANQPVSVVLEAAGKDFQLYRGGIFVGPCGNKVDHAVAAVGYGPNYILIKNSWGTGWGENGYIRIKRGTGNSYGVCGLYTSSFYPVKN
Numbers without * were called inactive; ? = inconclusive; . = not tested or not shown. The full list was thinned out, with hits kept by preference. Unless noted, calls come from the whole dose curve; as a rule, active = well fitted curve in the direction sought with a large enough effect; inconclusive = small, poorly fitted or top-dose-only effect, or another doubt; inactive = no such curve, though single readings can be large; an effect the other way counts as inactive or inconclusive. Potency is the fitted concentration of half-maximal effect.

SMILES | Cruzain noTriton | NS1 function inh | Cruzain Triton | Papain inh
C=C(C)C(=O)N1CC2(CC(c3cccc(NC(=O)CC(c4ccccc4)c4ccccc4)c3)=NO2)C[C@H]1C(N)=O (some centres not stated) | . | -4% | . | .
Nc1nc(Cc2ccccc2)nc(Cc2ccccc2)c1-c1ccccc1 | 1% | -9% | 1% | .
Cc1ccc2[nH]c(=O)c(CN(Cc3cccs3)Cc3nnnn3Cc3ccco3)cc2c1 | . | . | . | -13%
CCC(C)NC(=O)c1ccc2nc(-c3cccs3)c(-c3cccs3)nc2c1 (configuration not stated) | . | . | . | -3%
CC(C)(C)c1ccc(S(=O)(=O)c2cnc(SCC(=O)Nc3ccc(F)c(Cl)c3)[nH]c2=O)cc1 | -3% | . | 20µM* | 2.8µM*
CCC(=O)Nc1ccc(Nc2ccccc2)cc1 | -10% | -13% | 0% | .
Cn1c(C(=O)NCCN2CCCCCC2)cc2c(=O)n(C)c3ccccc3c21 | 7.9µM* | 0% | 10µM* | -20%
Cc1cn2c(=O)c3ccccc3nc2n2c(=O)c3ccccc3nc12 | -5% | . | 0% | .
CCOc1ccc(Cl)cc1C1CC(=O)Nc2cc(OC)c(OC)c(OC)c21 (configuration not stated) | -7% | . | -1% | .
COc1ccc(NC(=O)c2ccccc2NC(=O)CSc2ccccc2)cc1 | -19% | -3% | -1% | .
Cc1nn(-c2ccc(N3CCOCC3)nn2)c(C)c1CCC(=O)NCc1ccc(Cl)cc1 | 0% | . | 1% | .
Cc1ccc(-n2c(SCC(=O)Nc3ccc4c5c(cccc35)CC4)nc(O)cc2=O)cc1 | 71% | ? | ? | .
Cc1ccc(CN(Cc2cc3cc(C)ccc3[nH]c2=O)Cc2nnnn2Cc2ccccc2)cc1 | . | . | . | -12%
COc1ccccc1CNc1ncnc2c1c(-c1ccccc1)cn2-c1cccc(C)c1 | ? | . | 1% | .
Cc1ccc(C)c(OCCn2c(CCNC(=O)C3CCCCC3)nc3ccccc32)c1 | 1% | . | 1.3µM* | 4%
O=C(NCCc1nc2ccccc2n1CCOc1cccc2ccccc12)C1CCCCC1 | . | . | . | 3%
CN1CCN(c2ncnc3ccc(-c4ccccc4Cl)cc23)CC1 | 9% | . | -3% | .
CCOc1ccccc1NC(c1nnc(-c2ccccc2)o1)c1ccc(F)cc1Cl (configuration not stated) | -10% | . | -5% | .
CC(C)Sc1ncc(Cl)c(C(=O)N(Cc2ccc(N(C)C)cc2)C2CCS(=O)(=O)C2)n1 (configuration not stated) | ? | . | -5% | .
Cc1noc(C)c1-c1nc(Nc2ccc(F)cc2)c2ccccc2n1 | ? | . | 0% | .
Cc1cc(/C=C(/C#N)c2nc3ccccc3[nH]2)c(C)n1-c1cc(C(=O)O)cc(C(=O)O)c1 | . | 6% | . | .
COc1ccc2c(c1)c(CC(=O)NCc1ccc3c(c1)OCO3)c(C)n2C(=O)c1ccc(Cl)cc1 | -4% | . | 2% | .
COc1ccc(C2C(C(=O)c3sc(C)nc3C)=C(O)C(=O)N2CCCn2ccnc2)cc1 (configuration not stated) | . | 2% | . | .
O=S1(=O)N=C(Nc2ccc(N3CCOCC3)cc2)c2ccccc21 | -19% | 2% | -4% | .
Cc1nc(N2CCOCC2)c2c(C(=O)NCCc3ccccc3)c(C)oc2n1 | -8% | . | -1% | .
SMILES | Cruzain noTriton | NS1 function inh | Cruzain Triton | Papain inh
COc1ccccc1C(=O)NNC(=S)NC(=O)c1cccs1 | . | 3% | . | .
CC(C)c1ccc(/C=N/NC(=O)c2cc(-c3cccc([N+](=O)[O-])c3)n[nH]2)cc1 | . | 2% | . | .
Cc1c(Br)c([N+](=O)[O-])nn1CCCC(=O)Nc1sc2c(c1C#N)CCC2 | 1% | 2% | -16% | .
COc1ccc(OC)c(S(=O)(=O)N2CCCCC2C(=O)N2CCN(c3ccccn3)CC2)c1 (configuration not stated) | -1% | -5% | -2% | .
COc1ccc(CN(C(=O)Nc2cccc(Cl)c2)c2ccccn2)cc1OC | ? | . | -9% | .
O=c1c2ccccc2nc(SCc2ccc([N+](=O)[O-])cc2)n1-c1ccccc1 | ? | 14% | 0% | .
Cc1csc2nc(-c3cccc(NC(=O)c4ccc(S(N)(=O)=O)cc4)c3)cn12 | -21% | . | -3% | .
Cc1cccc(NC(=O)Cn2c(=O)n(Cc3ccc4c(c3)OCO4)c(=O)c3oc4ccccc4c32)c1C | 5% | . | 0% | .
COC(=O)c1ccc(-c2nc3ccccc3o2)cc1 | 7% | -27% | 2% | .
N#Cc1cccc(NC(=O)N2CC[C@@]3(CCCN(C(=O)c4cccc(F)c4)C3)C2)c1 | 1% | . | 3% | .
Clc1ccc(CN2CCC(Cc3ccccc3)CC2)cc1 | 4% | 0% | 0% | .
Cc1cccc(NC(=O)c2cc(S(=O)(=O)N3CCN(c4ccccc4F)CC3)ccc2F)c1C | -2% | . | 1% | .
COC(=O)c1cc2oc(C)cc2n1Cc1ccc(Cl)cc1 | -20% | . | -1% | .
Cc1ccc(OP(=O)(Oc2ccc(C)cc2)Oc2ccc(C)cc2)cc1 | -7% | . | 2% | .
Cc1ccc(NC(=O)/C=C/c2ccc3c(c2)OCO3)cc1S(=O)(=O)N1CCOCC1 | 20µM* | -4% | 13µM* | -11%
CCOC(=O)c1ccc(NC(=O)Cn2cc(C(=O)c3ccc(Cl)cc3)c(=O)c3ccc(C)nc32)cc1 | 13% | . | -6% | .
COC(=O)c1ccc(CSc2nnc(SCc3ccc(C(=O)OC)o3)s2)o1 | -3% | -18% | -6% | .
Cc1ccc(C2CCN(C(=O)Nc3ccc(Cl)c(Cl)c3)C2)cc1 (configuration not stated) | -12% | . | -4% | .
Cc1ccc(C(=O)c2sc3nsc(C)c3c2N)cc1 | -5% | 5% | -4% | .
COc1ccc(C(=O)N2CC(=O)Nc3ccc(C)cc3C2c2ccc(F)cc2)c(OC)c1 (configuration not stated) | -4% | . | -4% | .
N#Cc1c(N2CCCC(O)C2)nc(N)c2c(N)nc3c(c12)CC(=O)N3C12CC3CC(CC(C3)C1)C2 (configuration not stated) | 2% | 28% | -15% | .
N#Cc1c(N2CCOCC2)nc(-c2ccco2)c2c1CCCC2 | 10µM* | 1% | 13µM* | 5.6µM*
CCC(=O)Nc1nc(C)c(-c2csc(Nc3ccc(S(=O)(=O)Nc4cc(C)on4)cc3)n2)s1 | -18% | 19% | -1% | .
CCOC(=O)Cn1nnnc1CN(Cc1ccc(OC)cc1)Cc1cc2cc(C)ccc2[nH]c1=O | ? | -33% | -8% | .
Cc1ccc2nc(NC(=O)CSc3cc(C)[nH]c(=O)n3)sc2c1 | 3% | . | -6% | .
SMILES | Cruzain noTriton | NS1 function inh | Cruzain Triton | Papain inh
CNC(=O)c1ccc2nc(-c3cccc(C)c3)c(-c3cccc(C)c3)nc2c1 | . | . | . | -13%
COc1cccc(Cc2nc3ccccc3nc2SCC(=O)Nc2ccccc2F)c1 | -18% | . | 1% | .
CC(C)c1nccn1Cc1ccc(Cl)cc1Cl | 0% | -3% | 6% | .
CCc1ccc(NC(=O)CSC2=Nc3ccccc3C3=NC(CC(=O)NCc4ccc5c(c4)OCO5)C(=O)N23)cc1 (configuration not stated) | -9% | . | -3% | .
CC(C)CCNC(=O)Cn1c(SCc2cccc(F)c2)nc2ccncc21 | . | . | . | -14%
CCC(C)[C@@H](NC(=O)OC(C)(C)C)c1nnc(S(=O)(=O)Cc2cccc(C)c2)o1 (some centres not stated) | 7.9µM* | -66% | 3.2µM* | 13µM*
COc1nc(C#N)nc(N2CCCC2)n1 | . | . | . | 4µM*
CC(C)NC(=O)COC(=O)CNC(=O)C1CCCCC1 | . | . | . | -58%
CC(C)c1cc2c(c(O)c1O)[C@@]1(C(=O)O)CCCC(C)(C)[C@@H]1CC2 | 6% | . | -6% | .
CCN1C(=O)C(Cc2nc3ccccc3c(=O)n2-c2cccc(C)c2)c2ccccc21 (configuration not stated) | 2% | . | -7% | .
CCCOc1ccc(CNC(=O)CCCN2C(=O)CSc3c2c(C)nn3-c2ccccc2)cc1 | ? | . | -8% | .
COC(=O)[C@@]1(Cc2ccccc2)[C@H]2c3cc(C(=O)N4CCCC4)n(Cc4ccc(C(F)(F)F)nc4)c3C[C@H]2CN1C(=O)c1ccccc1 | ? | . | -1% | .
